Screens: PubChem, National Center for Advancing Translational Sciences (NCATS)
Only a selection was taken, and hits are over-represented in it overall.
SARS PLP yeast: inhibitors of SARS-CoV papain-like protease in yeast; S. cerevisiae expressing SARS-CoV PLpro, growth rescue; Potency, µM (highest dose often 32.9 µM), without a hit: at the top dose activity, positive = growth rescue, actives largely listed as activators; 0.19% of 330,000 active; AID 485353; calls by dose curve; further: potency means the concentration at half of the fitted maximal effect; 0% is about no effect; nearly all actives have a fitted effect of over 55% in size
AMA1 RON2 block: disrupts binding of P. falciparum AMA1 to RON2. AlphaScreen AMA1-biotinylated RON2 peptide binding. Potency, µM (doses to about 58.2 µM), for the others: top-dose activity change, negative = inhibition, hits mostly inhibitors. 0.2% of 360,000 active;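 further: potency means the concentration at half of the fitted maximal effect; 0% = vehicle wells and -100% = peptide control; nearly all actives have a fitted effect of over 45% in size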
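AMA1 (3D7) with his tag at 25 nM final met compounds first, then biotinylated RON2 peptide at 25 nM; detection used donor plus acceptor beads, 10 µg/mL apiece, read by AlphaScreen after 30 min at room temperature.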
AmpC inh detg: inhibitors of E. coli AmpC beta-lactamase with detergent; P00811; AmpC hydrolysis of nitrocefin, absorbance 480 nm, 0.01% Triton; 0.041% of 370,000 active; AID 485294; Potency, µM (doses to about 114 µM), without a hit: top-dose activity change, negative = inhibition, hits mostly inhibitors;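 further: potency means the concentration at half of the fitted maximal effect; 0% = no-compound wells and -100% = no-enzyme wells; nearly all actives have a fitted effect of over 25% in size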
Target sequence (P00811 whole entry, looked up): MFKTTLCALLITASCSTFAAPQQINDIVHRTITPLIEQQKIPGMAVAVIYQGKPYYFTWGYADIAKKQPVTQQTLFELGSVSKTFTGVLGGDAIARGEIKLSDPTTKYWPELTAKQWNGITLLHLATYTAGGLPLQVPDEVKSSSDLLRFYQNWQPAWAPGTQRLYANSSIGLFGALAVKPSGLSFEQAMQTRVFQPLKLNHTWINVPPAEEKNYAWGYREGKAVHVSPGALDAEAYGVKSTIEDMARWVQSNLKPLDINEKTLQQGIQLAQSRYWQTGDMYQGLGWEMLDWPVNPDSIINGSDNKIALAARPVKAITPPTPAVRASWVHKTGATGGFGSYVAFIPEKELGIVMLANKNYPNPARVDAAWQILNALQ
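20 mM phosphate pH 7.0 + 0.01% (detergent screen) or 0.0001% Triton X-100; 5.3 nM AmpC reagent; cpd preinc 15 min RT; nitrocefin (800 uM stock) to start; A480 q20 s × 4 min; Activity was normalised to no-enzyme and no-compound control wells.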
Cycloheximide cs: counter-screen hit for Shiga toxin inhibitors, cycloheximide; cell reporter, cycloheximide protein synthesis inhibition counterscreen; max response, %; 12% of 300,000 active; in the data active means max response mostly above about 13%, no sharp cut-off; inactive means mostly below about 14%; further: read at 38.3 µM for the half of the compounds with a filed dose; 0% is about no effect
AmpC inh no detg: AmpC beta-lactamase inhibition without detergent. AmpC nitrocefin hydrolysis, absorbance 480 nm, 0.0001% Triton. Potency, µM (top dose mostly 57.1 µM), for the others: at the top dose activity change, negative = inhibition, usual class: inhibitors. P00811. 0.52% of 330,000 active;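 further: potency means the concentration at half of the fitted maximal effect; plate controls were no compound for no effect and no enzyme for full effect; nearly all actives have a fitted effect of over 20% in size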
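AmpC (5.3 nM in the dispensed reagent) in 20 mM phosphate pH 7.0 with 0.01% (detergent screen) or 0.0001% Triton X-100 was preincubated with compounds for 15 min at room temperature. Nitrocefin was then added from an 800 uM solution, and hydrolysis was followed at 480 nm.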
Shiga toxin inh: Shiga toxin inhibition. Vero cells, Shiga toxin protein synthesis inhibition reporter. inhibition, % at 38.7 µM. 9.2% of 290,000 active; in the data active means inhibition mostly above about 28%, no sharp cut-off; inactive means mostly below about 43%; further: 0% is about no effect
* = called active by the depositor; u = inconclusive; x = not tested or not shown. Unless noted, the call rests on the fitted dose curve; in most records, active means well fitted curve in the direction sought with a large enough effect; inconclusive means small, poorly fitted or top-dose-only effect, or another doubt; inactive means no such curve, though single readings can be large; an effect the other way counts as inactive or inconclusive.

SMILES	SARS PLP yeast	AMA1 RON2 block	AmpC inh detg	Cycloheximide cs	AmpC inh no detg	Shiga toxin inh
O=C(c1cc(-c2ccc(Cl)c(Cl)c2)on1)N1CCCCCC1	1.5%	-9.6%	1.3%	20.2*	-9.1%	36.1*
O=C(Nc1nccs1)c1ccc(-c2ccccc2[N+](=O)[O-])o1	-9.9%	66.0%	-6.3%	54.4*	-45.4%	105.7*
O=C(CSc1ncn(-c2ccccc2)n1)N1CCc2ccccc21	-4.9%	11.3%	-0.1%	-1.6	-23.8%	-7.2
c1ccc(CNc2ccc3c(c2)ncn3C2CCCCC2)nc1	-1.8%	u	u	21.9*	7.08µM*	45.9*
COc1ccc(NC(=O)NC2(C(=O)N3CCOCC3)CCCCC2)cc1	0.8%	0.7%	2.2%	21.8*	-0.5%	13.9
CCc1noc(C)c1C(=O)Nc1nc(-c2cc(OC)ccc2OC)cs1	2.6%	-3.1%	-14.0%	x	14.1%	x
COc1cccc(N2C(=O)C3NN=C(C(=O)CN4C(=O)c5ccccc5C4=O)C3C2=O)c1 (stereo not drawn)	-0.3%	25.3%	2.6%	0.3	1.5%	-4.5
O=C(Nc1cccc(Cl)c1)N1CCN(Cc2ccccc2)CC1	0.5%	4.6%	u	21.2*	-10.0%	41.3*
COc1ccc(-c2n[nH]c(=S)n2Cc2ccccc2)cc1	1.3%	60.5%	u	-3.4	-34.6%	-0.5
O=C(Cc1cccc2ccccc12)N/N=C/c1ccc(OC(=O)/C=C/c2ccco2)cc1	-1.8%	30.1%	u	-2.2	35.5µM*	14.2
CC(=O)Nc1ccc(NC(=O)c2nc(S(=O)(=O)Cc3ccccc3)ncc2Cl)cc1	8.9%	-2.0%	-12.5%	36.6*	11.6%	93.5*
O=C(Cc1ccccc1F)Nc1nc(-c2cccnc2)cs1	0.2%	8.1%	-6.2%	7.9	-15.0%	17.5
COC(=O)c1ccc(NC(=O)C(=O)c2c[nH]c3ccccc23)cc1	-5.8%	-2.5%	-4.7%	0.5	-21.8%	2.1
Cc1ccc(S(=O)(=O)/N=C(/NC(=S)Nc2cccc(C)c2)c2ccccc2)cc1	29.2%	4.2%	1.2%	53.8*	-26.4%	76.9*
O=C(NN=C1C2CC3CC1CC(Cl)(C3)C2)c1ccccn1	-1.0%	87.0%	2.3%	14.3*	-17.7%	43.1
Cc1c(F)cccc1NS(=O)(=O)c1ccc(OCCNS(C)(=O)=O)cc1	0.4%	18.6%	1.9%	5.6	-5.9%	-6.2
COc1ccccc1CNC(=O)Cc1c[nH]c2ccccc12	-0.4%	-14.5%	1.5%	-3.2	-26.4%	25.3
Nc1cc2c(cc1Cl)-c1ccc(Cl)cc1C2=O	x	-20.0%	x	x	x	x
Cc1ccc(S(=O)(=O)NNC(=O)C2COc3ccccc3O2)cc1C (stereo not drawn)	-0.6%	23.0%	6.2%	8.4	-19.6%	4.9
CC(C)OC(=O)c1ccc(COC(=O)c2cccc(-c3nnc(-c4ccccc4)o3)c2)cc1	-5.3%	-8.9%	-12.9%	17.1*	-24.4%	31.8
O=S(=O)(c1cccc(Br)c1)N1CCN(S(=O)(=O)c2ccc3c(c2)OCCO3)CC1	-3.3%	x	x	x	-29.7%	x
CCC1Nc2ncnc(N3CCCCC3)c2N(Cc2ccccc2)C1=O (stereo not drawn)	-22.8%	14.5%	u	x	3.1%	x
O=C(C[C@H]1C/C=C\C[C@H](NC(=O)OCC2c3ccccc3-c3ccccc32)C(=O)OC[C@@H]2CCCN2C1=O)N[C@H](CO)Cc1ccccc1	17.0%	12.9%	x	x	285.1%	x
COc1ccc(CCNC(=O)C(NC(=O)OCc2ccccc2)C(C)C)cc1OC (stereo not drawn)	1.0%	-1.2%	4.1%	-1.0	30.4%	13.9
CC(C)c1ccc(OCCCCCN2CCOCC2)cc1	-3.2%	u	6.9%	53.9*	106.9%	116.4*
SMILES	SARS PLP yeast	AMA1 RON2 block	AmpC inh detg	Cycloheximide cs	AmpC inh no detg	Shiga toxin inh
O=C(Cc1ccccc1)Nc1nc(-c2cccs2)cs1	-9.4%	11.4%	-4.9%	42.5*	-38.1%	105.2*
COc1ccc(C2N=C(N)Nc3nc4ccccc4n32)cc1 (stereo not drawn)	x	x	-6.2%	x	x	x
O=C1c2ccccc2NC(c2ccccc2)N1c1ccc(O)cc1 (stereo not drawn)	1.2%	11.7%	-13.1%	-2.1	-44.7%	36.5
CC(=O)Nc1ccc(NC(=O)Cn2cnc3c(cnn3C(C)(C)C)c2=O)cc1	6.5%	-7.7%	2.8%	2.4	-23.5%	6.6
COc1cccc(NC(=O)C(=O)N/N=C/c2ccc3c(c2)OCO3)c1	-3.0%	-8.4%	u	26.4*	-10.8%	56.0
OC(CCc1cccc(Cl)c1)c1cccs1 (stereo not drawn)	-3.3%	-1.5%	-7.6%	34.6*	-21.7%	44.4*
COc1cc(Cl)ccc1OCc1cc(C(=O)N(C)CC2CCCCO2)no1 (stereo not drawn)	-6.5%	-10.7%	-11.4%	40.3*	63.3%	88.3*
CCCn1c(N)c(N(CCOC)C(=O)c2ccccc2)c(=O)[nH]c1=O	1.5%	1.0%	u	-8.5	1.0%	-24.1
CCc1ccc(-c2cnc3ccccc3n2)cc1NC(=O)CNC(=O)c1ccccc1	0.7%	-16.4%	-5.6%	37.0*	5.1%	105.2*
CCCC(=O)Nc1nc2ccc(OC)cc2s1	-20.6%	-1.6%	u	74.8*	-23.6%	104.0*
COc1ccc(NC2=Nc3cccc4cccc2c34)cc1OC	-0.5%	-24.6%	-10.7%	9.3	-18.9%	-2.9
O=[N+]([O-])c1ccc(OCCn2cnc3ccccc32)cc1	-2.2%	1.6%	u	-2.6	2.8%	-5.7
CN(c1nc2ccccc2nc1Cl)S(=O)(=O)c1ccccc1	-3.3%	-5.7%	3.3%	27.0*	-20.7%	44.6*
COc1ccc(-c2nc(SCC(=O)NC3CCCCC3)n[nH]2)cc1	-0.1%	17.9%	1.7%	23.6*	-39.9%	20.3
CC(C)(C)CC(C)(C)N=C1NS(=O)(=O)c2cc([N+](=O)[O-])ccc21	0.0%	0.8%	-0.1%	6.9	-21.0%	-4.1
COC(=O)C1CN(C(=O)COc2ccc(C)c(C)c2)c2ccccc2O1 (stereo not drawn)	-4.4%	4.6%	-2.6%	0.9	17.0%	2.0
Cc1cccc(Nc2nc(-c3ccc(F)c(C)c3)cs2)n1	-11.9%	-17.8%	-3.9%	49.0*	-58.1%	113.0*
CCCNC(=O)N1CCC(Cc2ccccc2)CC1	-9.4%	-13.6%	2.2%	9.6	-5.8%	10.6
O=C1C2C3CCCC3=C3CCCC3C2C(=O)N1c1ccccc1 (stereo not drawn)	1.3%	0.0%	-8.0%	0.9	-0.4%	-11.8
OC(O)C(Cl)(Cl)Cl	x	x	x	-1.2	x	-2.9
COc1ccccc1-c1noc(CCC(=O)Nc2ccccc2Cl)n1	-20.0%	12.3%	-5.3%	19.1*	24.2%	-10.0
COc1ccc(NC(=S)NC(=O)c2ccccc2)cn1	-2.0%	6.9%	-4.9%	69.2*	-9.5%	132.0*
O=c1[nH]c(=O)n(CCC2=CCCCC2)c(O)c1/C=N/Nc1cccc2ccccc12	-0.7%	21.2%	4.0%	1.5	28.2µM*	13.1
Cc1cc(-c2ccc(C)c(S(=O)(=O)Nc3ccccn3)c2)on1	x	x	3.6%	x	x	x
O=C(O)c1ccc(OS(=O)(=O)c2cccc(C(F)(F)F)c2)cc1	-2.5%	-2.6%	-4.8%	x	-13.9%	x
O=C(NCc1ccccc1)c1nc(S(=O)(=O)Cc2ccccc2)ncc1Cl	-12.8%	-4.9%	-2.6%	27.5*	-20.4%	48.3
O=C(Nc1cccnc1)c1cccnc1Cl	-20.8%	-1.7%	-0.8%	9.3	-9.9%	17.6
